Read-out in test [1]: Intercellular Adhesion Molecule 1 (ICAM1), ICAM1 (gene 3383)
In words: BSK_3C_ICAM1: BioMAP Diversity Plus: 3C Assay for Intercellular Adhesion Molecule 1 (ICAM1) Biomarker Activity (AID 2283003). The conditions noted are these: primary human endothelial cells (HUVEC); actives raise or lower the signal. Put shortly:
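Chemicals are dosed onto primary human umbilical vein endothelium (3C system). After 24 h, ICAM-1 is measured by ELISA, and responses are fitted bidirectionally relative to DMSO.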

The target in test [2] is Retinoic acid receptor alpha (Homo sapiens) (UniProt P10276). In words: ATG_RARa_TRANS: Attagene TRANS-FACTORIAL HepG2 Assay for human Retinoic Acid Receptor alpha (RARa) (AID 2283005; active = hit-call score of the fitted dose curve at least 0.9, where 1 is the maximum). Put shortly: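 Reporter transcripts, measured by RT-PCR with fluorescent labeling and capillary electrophoresis after 24 h dosing, reflect activity of an exogenous human RARa–GAL4 fusion in transiently transfected HepG2. Fitted for increase relative to DMSO.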
Sequence of Retinoic acid receptor alpha (Homo sapiens) (P10276 whole entry, looked up, the tested form may be a part): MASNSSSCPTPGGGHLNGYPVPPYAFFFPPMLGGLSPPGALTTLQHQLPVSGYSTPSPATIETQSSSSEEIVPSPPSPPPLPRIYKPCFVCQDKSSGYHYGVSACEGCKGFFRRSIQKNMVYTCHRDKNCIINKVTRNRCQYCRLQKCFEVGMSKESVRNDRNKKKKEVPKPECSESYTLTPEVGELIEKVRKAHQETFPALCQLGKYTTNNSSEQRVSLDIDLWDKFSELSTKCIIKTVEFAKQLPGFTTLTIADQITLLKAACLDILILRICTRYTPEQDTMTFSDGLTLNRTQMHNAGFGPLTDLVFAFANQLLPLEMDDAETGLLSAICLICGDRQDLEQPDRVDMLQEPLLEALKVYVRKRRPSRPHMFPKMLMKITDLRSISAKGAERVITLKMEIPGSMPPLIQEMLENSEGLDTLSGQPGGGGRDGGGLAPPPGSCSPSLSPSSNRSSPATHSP

The target in test [3] is Peroxisome proliferator-activated receptor gamma (Homo sapiens) (UniProt P37231). In words: ATG_PPARg_TRANS: Attagene TRANS-FACTORIAL HepG2 Assay for human Peroxisome Proliferator-activated Receptor-gamma (PPARg) (AID 2283007; active = hit-call score of the fitted dose curve at least 0.9, where 1 is the maximum). Put shortly:
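Multiplexed reporter transcription units in HepG2, 24 h dosing, reporter transcripts quantified by fluorescent RT-PCR and capillary electrophoresis. Increase over DMSO scored.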

In test [4] the target is Nuclear receptor subfamily 1 group I member 2 (Homo sapiens) (UniProt O75469). In words: ATG_PXR_TRANS: Attagene TRANS-FACTORIAL HepG2 Assay for human Pregnane X Receptor (PXR) (AID 2283008; active = hit-call score of the fitted dose curve at least 0.9, where 1 is the maximum). The method in brief: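 Transient HepG2 transfectants carrying multiplexed reporter transcription units; PXR activity read through a Gal4 chimera. 24 h exposure. RT-PCR/CE fluorescence; upward curve fit referenced to DMSO.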
Sequence of Nuclear receptor subfamily 1 group I member 2 (Homo sapiens) (O75469 whole entry, looked up, the tested form may be a part): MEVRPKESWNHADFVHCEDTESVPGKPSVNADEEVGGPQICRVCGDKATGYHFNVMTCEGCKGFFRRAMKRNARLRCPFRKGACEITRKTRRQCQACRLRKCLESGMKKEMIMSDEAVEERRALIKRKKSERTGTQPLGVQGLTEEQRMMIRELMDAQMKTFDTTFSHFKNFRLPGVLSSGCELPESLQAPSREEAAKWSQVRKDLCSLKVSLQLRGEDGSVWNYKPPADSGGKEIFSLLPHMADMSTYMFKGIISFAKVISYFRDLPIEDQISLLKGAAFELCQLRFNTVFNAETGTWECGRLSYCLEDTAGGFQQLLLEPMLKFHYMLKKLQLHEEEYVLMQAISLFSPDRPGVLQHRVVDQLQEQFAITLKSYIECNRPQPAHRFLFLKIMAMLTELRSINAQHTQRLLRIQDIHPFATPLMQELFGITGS

The target in test [5] is human Retinoic Acid Receptor gamma (RARg), RARG (gene 5916) (UniProt P13631). Nature of the test: ATG_RARg_TRANS: Attagene TRANS-FACTORIAL HepG2 Assay for human Retinoic Acid Receptor gamma (RARg) (AID 2283009; active = hit-call score of the fitted dose curve at least 0.9, where 1 is the maximum). The method in brief:
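TRANS format measured activity of exogenous NR-GAL4 fusion (RARg) in transfected HepG2 liver cells after 24 h dosing. Induced reporter RNA was detected by RT-PCR/capillary electrophoresis fluorescence, analysed in the positive direction against DMSO.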

In test [6] the target is Retinoic acid receptor RXR-alpha (Homo sapiens) (UniProt P19793). Nature of the test: ATG_RXRa_TRANS: Attagene TRANS-FACTORIAL HepG2 Assay for human Retinoid X Receptor alpha (RXRa) (AID 2283012; active = hit-call score of the fitted dose curve at least 0.9, where 1 is the maximum). Put shortly: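 Measures exogenous chimeric NR-GAL4 activity in transfected HepG2 liver cells after 24 h of dosing. Induced reporter mRNA was detected by RT-PCR with capillary electrophoresis, and gain of signal was analysed against DMSO.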
Sequence of Retinoic acid receptor RXR-alpha (Homo sapiens) (P19793 whole entry, looked up, the tested form may be a part): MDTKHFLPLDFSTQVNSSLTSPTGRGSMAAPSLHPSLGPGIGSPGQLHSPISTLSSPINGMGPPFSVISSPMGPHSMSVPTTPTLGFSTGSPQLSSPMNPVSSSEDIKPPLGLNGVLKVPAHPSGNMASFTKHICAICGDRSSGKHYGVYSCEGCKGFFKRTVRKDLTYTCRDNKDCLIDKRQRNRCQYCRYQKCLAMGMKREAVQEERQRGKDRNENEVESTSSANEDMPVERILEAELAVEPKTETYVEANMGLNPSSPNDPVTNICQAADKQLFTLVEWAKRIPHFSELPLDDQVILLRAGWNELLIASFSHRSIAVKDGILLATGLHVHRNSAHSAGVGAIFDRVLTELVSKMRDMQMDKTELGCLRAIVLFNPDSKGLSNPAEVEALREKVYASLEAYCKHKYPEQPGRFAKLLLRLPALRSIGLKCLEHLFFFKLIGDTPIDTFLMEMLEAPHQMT

For test [7], the target named is human Retinoid X Receptor beta (RXRb), RXRB (gene 6257) (UniProt P28702). In words: ATG_RXRb_TRANS: Attagene TRANS-FACTORIAL HepG2 Assay for human Retinoid X Receptor beta (RXRb) (AID 2283013; active = hit-call score of the fitted dose curve at least 0.9, where 1 is the maximum). The method in brief: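 Chimeric receptor-Gal4 activity was assessed in transiently transfected human HepG2 cells after 24 h exposure. Transcripts from GAL4-UAS reporters were quantified by fluorescent RT-PCR and capillary electrophoresis, with DMSO as negative control and baseline.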
Sequence of human Retinoid X Receptor beta (RXRb), RXRB (gene 6257) (P28702 whole entry, looked up, the tested form may be a part): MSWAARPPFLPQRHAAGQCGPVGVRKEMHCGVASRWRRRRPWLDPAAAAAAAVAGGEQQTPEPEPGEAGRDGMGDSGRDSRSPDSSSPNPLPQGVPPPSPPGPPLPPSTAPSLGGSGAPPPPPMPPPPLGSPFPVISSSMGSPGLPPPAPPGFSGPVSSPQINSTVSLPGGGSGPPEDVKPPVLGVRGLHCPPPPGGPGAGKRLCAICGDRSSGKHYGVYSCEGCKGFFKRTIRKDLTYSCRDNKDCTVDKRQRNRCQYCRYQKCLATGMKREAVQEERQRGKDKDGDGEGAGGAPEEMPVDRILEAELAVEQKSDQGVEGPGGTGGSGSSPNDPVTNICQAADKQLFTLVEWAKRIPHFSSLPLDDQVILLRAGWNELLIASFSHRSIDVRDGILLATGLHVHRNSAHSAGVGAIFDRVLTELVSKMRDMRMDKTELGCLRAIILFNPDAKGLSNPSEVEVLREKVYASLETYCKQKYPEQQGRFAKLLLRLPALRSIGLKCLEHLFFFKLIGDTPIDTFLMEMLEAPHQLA

Test [8] concerns the target human Thyroid Receptor alpha (THRa1), THRA (gene 7067) (UniProt P10827). Nature of the test: ATG_THRa1_TRANS: Attagene TRANS-FACTORIAL HepG2 Assay for human Thyroid Receptor alpha (THRa1) (AID 2283014; active = hit-call score of the fitted dose curve at least 0.9, where 1 is the maximum). Put shortly: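 Reporter transcript induction, read by capillary electrophoresis of 6-FAM-labelled RT-PCR products, reflects activity of a transfected THRa1-Gal4 fusion in HepG2 liver cells. Cells were dosed for 24 h; activity was fitted in the positive direction against DMSO.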

Read-out in test [9]: E-selectin (Homo sapiens) (UniProt P16581)
Nature of the test: BSK_3C_Eselectin: BioMAP Diversity Plus: 3C Assay for Eselectin Biomarker Activity (AID 2283015).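 As to outcome: cell surface E-selectin protein quantified by ELISA 24 h after dosing.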 The conditions noted are these: primary human endothelial cells (HUVEC); actives raise or lower the signal. The method in brief:
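ELISA read-out of E-selectin on endothelial monolayers after 24 h chemical treatment. Human umbilical vein primary cells served as the system, with DMSO defining baseline activity for bidirectional fitting.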

Read-out in test [10]: Interleukin-1 alpha (IL1a), IL1A (gene 3552)
Nature of the test: BSK_BE3C_IL1a: BioMAP Diversity Plus: BE3C Assay for Interleukin-1 alpha (IL1a) Biomarker Activity (AID 2283016). The settings on record: primary human bronchial epithelial cells; actives raise or lower the signal. The method in brief: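 Signal from IL-1a ELISA, taken 24 h after chemical dosing of human bronchial epithelial cells, is compared with DMSO as baseline using bidirectional curve fitting.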

Read-out in test [11]: Monocyte Chemoattractant Protein-1 (MCP1), CCL2 (gene 6347)
Nature of the test: BSK_3C_MCP1: BioMAP Diversity Plus: 3C Assay for Monocyte Chemoattractant Protein-1 (MCP1) Biomarker Activity (AID 2283017). The settings on record: primary human endothelial cells (HUVEC); actives raise or lower the signal. Put shortly:
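ELISA read-out of MCP-1 from human umbilical vein endothelial cell cultures harvested 24 h post-dosing. Gain or loss of signal was fitted relative to DMSO.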

Read-out in test [12]: Monocyte Chemoattractant Protein-1 (MCP1), CCL2 (gene 6347)
Nature of the test: BSK_4H_MCP1: BioMAP Diversity Plus: 4H Assay for Monocyte Chemoattractant Protein-1 (MCP1) Biomarker Activity (AID 2283018). The settings on record: primary human endothelial cells (HUVEC); actives raise or lower the signal. Put shortly:
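Endothelial cells from umbilical vein were treated with test chemical, then after 24 h MCP-1 levels were quantified by ELISA; endpoint values came from bidirectional fitting with DMSO as baseline of activity.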

Read-out in test [13]: Human Leukocyte Antigen - DR isotype (HLADR), HLA-DRA (gene 3122)
Nature of the test: BSK_3C_HLADR: BioMAP Diversity Plus: 3C Assay for Human Leukocyte Antigen - DR isotype (HLADR) Biomarker Activity (AID 2283019). The settings on record: primary human endothelial cells (HUVEC); actives raise or lower the signal. Put shortly: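 ELISA readout of surface HLA-DR on human umbilical vein endothelium, taken 24 h after chemical treatment. Gain- and loss-of-signal were both fitted relative to DMSO.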

Read-out in test [14]: Interleukin-8 (IL8), CXCL8 (gene 3576)
Nature of the test: BSK_3C_IL8: BioMAP Diversity Plus: 3C Assay for Interleukin-8 (IL8) Biomarker Activity (AID 2283020). The conditions noted are these: primary human endothelial cells (HUVEC); actives raise or lower the signal. Put shortly: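 Endothelial primary cells of human umbilical vein origin are dosed with chemical; after 24 h the IL-8 biomarker is measured by ELISA, and concentration–response is fitted in both directions versus DMSO.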

Read-out in test [15]: Monokine induced gamma interferon (MIG), CXCL9 (gene 4283)
In words: BSK_3C_MIG: BioMAP Diversity Plus: 3C Assay for Monokine induced gamma interferon (MIG) Biomarker Activity (AID 2283021). The conditions noted are these: primary human endothelial cells (HUVEC); actives raise or lower the signal. The method in brief: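 Endothelial primary cells (human umbilical vein) are dosed with test chemical in the 3C system. MIG levels are measured by ELISA at 24 h and fitted in both directions relative to DMSO.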

For test [16], the target named is human Retinoic Acid Receptor beta (RARb), RARB (gene 5915) (UniProt P10826). In words: ATG_RARb_TRANS: Attagene TRANS-FACTORIAL HepG2 Assay for human Retinoic Acid Receptor beta (AID 2283004; active = hit-call score of the fitted dose curve at least 0.9, where 1 is the maximum). Put shortly:
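Transient transfection of HepG2 with multiple reporter units → chemical dosing, 24 h → total RNA isolation → RT with oligo(dT) → reporter-specific PCR, 6-FAM primer extension, HpaI digest → capillary electrophoresis. Positive direction vs DMSO control.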

Test [17] is described as follows: BSK_3C_Proliferation: Cell Proliferation Assessment in the BioMAP Diversity Plus: 3C Assay (AID 2283006). The settings on record: primary human endothelial cells (HUVEC). The method in brief: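 Cells (human umbilical vein endothelial, sub-confluent) receive test chemical; after 48 h they are fixed in 10% trichloroacetic acid, stained with 0.1% SRB and read at 560 nm. Activity is referenced to DMSO, fitting increases and decreases.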

Test [18] deals with human RAR-related Orphan Receptor beta (RORb), RORB (gene 6096) (UniProt Q92753). In words: ATG_RORb_TRANS: Attagene TRANS-FACTORIAL HepG2 Assay for human RAR-related Orphan Receptor beta (RORb) (AID 2283010; active = hit-call score of the fitted dose curve at least 0.9, where 1 is the maximum). Put shortly: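 Transfect HepG2 with multiple GAL4-UAS reporter transcription units; dose chemicals for 24 h; isolate RNA, reverse-transcribe and PCR-amplify reporter sequences; label, digest and resolve fragments by capillary electrophoresis; fit increases relative to DMSO.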
Sequence of human RAR-related Orphan Receptor beta (RORb), RORB (gene 6096) (Q92753 whole entry, looked up, the tested form may be a part): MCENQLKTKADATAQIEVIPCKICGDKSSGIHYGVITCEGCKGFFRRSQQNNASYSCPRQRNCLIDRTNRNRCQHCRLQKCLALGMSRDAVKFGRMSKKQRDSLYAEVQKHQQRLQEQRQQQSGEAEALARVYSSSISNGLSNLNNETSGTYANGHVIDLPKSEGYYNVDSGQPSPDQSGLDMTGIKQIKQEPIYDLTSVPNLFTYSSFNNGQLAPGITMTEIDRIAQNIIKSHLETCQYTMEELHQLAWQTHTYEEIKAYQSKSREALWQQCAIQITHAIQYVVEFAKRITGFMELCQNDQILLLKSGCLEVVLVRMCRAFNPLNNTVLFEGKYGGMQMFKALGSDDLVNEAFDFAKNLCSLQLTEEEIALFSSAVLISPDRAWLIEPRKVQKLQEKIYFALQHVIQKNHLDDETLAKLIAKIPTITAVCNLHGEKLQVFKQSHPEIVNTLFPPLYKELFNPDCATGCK

Inconclusive results are not listed. Active and inactive are the calls of the source. The calls were made as follows, unless noted: active = hit-call score of the fitted dose curve at least 0.9, where 1 is the maximum; inactive = score below 0.9.

Sequence of E-selectin (Homo sapiens) (P16581 whole entry, looked up): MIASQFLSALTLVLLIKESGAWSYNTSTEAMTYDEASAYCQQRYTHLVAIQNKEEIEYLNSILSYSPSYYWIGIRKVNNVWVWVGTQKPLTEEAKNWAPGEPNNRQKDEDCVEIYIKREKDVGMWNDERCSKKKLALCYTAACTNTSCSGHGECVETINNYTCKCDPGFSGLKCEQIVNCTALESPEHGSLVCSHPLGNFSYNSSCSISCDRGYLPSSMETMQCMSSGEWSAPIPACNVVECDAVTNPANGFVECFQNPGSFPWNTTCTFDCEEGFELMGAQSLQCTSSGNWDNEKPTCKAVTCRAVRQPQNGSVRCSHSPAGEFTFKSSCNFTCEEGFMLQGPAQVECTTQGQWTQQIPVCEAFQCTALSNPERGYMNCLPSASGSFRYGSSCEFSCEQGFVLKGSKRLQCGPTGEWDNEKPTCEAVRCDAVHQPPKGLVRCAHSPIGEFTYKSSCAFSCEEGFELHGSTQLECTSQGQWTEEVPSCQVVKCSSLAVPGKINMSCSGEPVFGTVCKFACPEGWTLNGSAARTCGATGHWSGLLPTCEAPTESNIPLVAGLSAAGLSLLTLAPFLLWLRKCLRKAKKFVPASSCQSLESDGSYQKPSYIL
Sequence of human Retinoic Acid Receptor beta (RARb), RARB (gene 5915) (P10826 whole entry, looked up): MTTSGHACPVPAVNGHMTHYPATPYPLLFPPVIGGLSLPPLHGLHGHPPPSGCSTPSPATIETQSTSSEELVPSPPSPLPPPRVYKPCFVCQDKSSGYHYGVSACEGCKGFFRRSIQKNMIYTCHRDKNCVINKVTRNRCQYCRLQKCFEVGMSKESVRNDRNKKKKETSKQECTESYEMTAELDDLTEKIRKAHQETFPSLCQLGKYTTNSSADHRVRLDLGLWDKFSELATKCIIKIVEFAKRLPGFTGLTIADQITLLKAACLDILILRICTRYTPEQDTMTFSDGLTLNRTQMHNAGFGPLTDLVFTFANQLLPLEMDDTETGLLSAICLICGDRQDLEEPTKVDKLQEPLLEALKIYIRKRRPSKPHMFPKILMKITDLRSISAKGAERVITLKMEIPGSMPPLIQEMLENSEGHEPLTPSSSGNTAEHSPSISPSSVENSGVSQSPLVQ
Sequence of human Thyroid Receptor alpha (THRa1), THRA (gene 7067) (P10827 whole entry, looked up, the tested form may be a part): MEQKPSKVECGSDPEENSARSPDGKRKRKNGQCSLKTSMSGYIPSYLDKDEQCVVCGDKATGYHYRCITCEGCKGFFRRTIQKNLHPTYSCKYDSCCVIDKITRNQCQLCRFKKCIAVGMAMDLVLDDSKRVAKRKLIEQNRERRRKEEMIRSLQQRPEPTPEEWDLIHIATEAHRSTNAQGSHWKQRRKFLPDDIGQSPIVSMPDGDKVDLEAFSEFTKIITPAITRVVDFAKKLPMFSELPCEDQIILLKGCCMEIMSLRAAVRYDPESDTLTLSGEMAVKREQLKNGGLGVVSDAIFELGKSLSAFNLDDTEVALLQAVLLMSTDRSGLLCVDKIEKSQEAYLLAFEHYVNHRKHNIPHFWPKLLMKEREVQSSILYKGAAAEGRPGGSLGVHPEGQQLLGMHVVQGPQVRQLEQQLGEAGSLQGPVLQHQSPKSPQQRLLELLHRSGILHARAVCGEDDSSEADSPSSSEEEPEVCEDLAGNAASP
Sequence of Peroxisome proliferator-activated receptor gamma (Homo sapiens) (P37231 whole entry, looked up): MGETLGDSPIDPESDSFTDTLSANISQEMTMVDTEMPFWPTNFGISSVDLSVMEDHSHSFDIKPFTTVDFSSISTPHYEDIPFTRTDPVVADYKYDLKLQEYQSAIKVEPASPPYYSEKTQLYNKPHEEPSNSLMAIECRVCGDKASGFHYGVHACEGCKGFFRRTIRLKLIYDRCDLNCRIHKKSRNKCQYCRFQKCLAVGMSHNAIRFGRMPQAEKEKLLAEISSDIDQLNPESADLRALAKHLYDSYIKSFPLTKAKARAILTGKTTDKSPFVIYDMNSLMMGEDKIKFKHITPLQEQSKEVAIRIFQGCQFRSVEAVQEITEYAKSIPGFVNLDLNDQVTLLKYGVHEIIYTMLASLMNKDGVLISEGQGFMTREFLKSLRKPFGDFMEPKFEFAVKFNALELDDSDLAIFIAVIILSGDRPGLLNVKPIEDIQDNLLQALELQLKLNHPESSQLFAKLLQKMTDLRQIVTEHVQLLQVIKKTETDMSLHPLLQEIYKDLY
Sequence of human Retinoic Acid Receptor gamma (RARg), RARG (gene 5916) (P13631 whole entry, looked up, the tested form may be a part): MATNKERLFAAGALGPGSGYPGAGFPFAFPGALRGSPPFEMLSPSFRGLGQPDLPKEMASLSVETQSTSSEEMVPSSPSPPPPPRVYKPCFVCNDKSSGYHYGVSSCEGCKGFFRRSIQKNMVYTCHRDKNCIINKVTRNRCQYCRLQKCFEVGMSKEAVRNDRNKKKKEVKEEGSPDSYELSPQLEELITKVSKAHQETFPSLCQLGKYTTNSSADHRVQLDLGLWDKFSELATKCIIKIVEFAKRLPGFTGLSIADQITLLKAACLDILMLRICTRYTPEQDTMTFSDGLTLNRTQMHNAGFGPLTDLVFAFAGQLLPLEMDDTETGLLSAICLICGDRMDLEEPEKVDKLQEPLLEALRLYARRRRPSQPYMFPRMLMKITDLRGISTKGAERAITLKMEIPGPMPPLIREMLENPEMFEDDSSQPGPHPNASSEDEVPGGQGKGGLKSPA

`C1=Cc2cccc3cccc1c23`: the result in test [1], in test [2], in test [3], in test [4], in test [5] and in [6] was inactive. For the same compound, the compound was classed as inactive in test [7], in [8], in test [9], in [10], in [11] and in test [12]. In addition, the result in test [13], in test [14] and in test [15] was inactive.
On to `Cc1ccc(N=C=O)cc1N=C=O`, for which the outcome in test [1], in test [16], in [2], in test [5], in test [9] and in [10] was inactive. The result in [11], in [12], in [13], in [14] and in test [15] was inactive.
In the case of `CCN(CC)N=O`, the result in test [1], in test [8], in test [9], in test [10], in test [11] and in [12] was inactive. The result in test [13], in test [14] and in test [15] was inactive.
For `Brc1ccc(Oc2ccccc2)cc1`, the outcome in test [1], in [17], in [3], in [4], in test [6] and in test [10] was inactive. Further, the result in test [11], in test [12], in test [13], in test [14] and in test [15] was inactive. Further, the AC50 in test [7] was 69.7 µM (active); in [9], 30.9 µM (active).
Consider `Clc1ccc(Cl)c(Cl)c1`, for which the result in [1], in [2], in test [17], in test [3], in [9] and in [10] was inactive. Moreover, the result in test [11], in test [12], in [13], in test [14] and in test [15] was inactive.
Take `CCCSC(=O)N(CCC)CCC`: the outcome in test [1], in test [17], in test [4], in test [8], in test [9] and in [10] was inactive. Besides, the result in test [11], in test [12], in test [13], in [14] and in [15] was inactive. Besides, the AC50 in test [7] is 34.1 µM (active).
Regarding `CCCCC(CC)COC(=O)c1ccc(C(=O)OCC(CC)CCCC)c(C(=O)OCC(CC)CCCC)c1` (stereo unspecified), the result in test [1], in test [16], in [4], in [18], in test [6] and in [9] was inactive. The result in [10], in [11], in test [12], in test [13], in test [14] and in test [15] was inactive.
As for `CC(C)N(Cc1ccccc1)C(=O)C(C)(C)C`, the outcome in test [1], in [16], in [17], in test [7], in test [9] and in test [10] was inactive. For the same compound, the outcome in test [11], in [12], in test [13], in test [14] and in [15] was inactive. Moreover, the AC50 in [4] was 0.556 µM (active).
Regarding `O=C(Nc1ccccc1)c1ccccc1I`, the result in [1], in test [18], in [6], in test [7], in test [8] and in [9] was inactive. In addition, the outcome in test [10], in [11], in [12], in test [13], in test [14] and in [15] was inactive. For the same compound, the AC50 was 17.8 µM (active) in [3] and 10.6 µM (active) in test [4].
On to `Cc1ccc([N+](=O)[O-])cc1`, for which the result in test [1], in test [4], in test [6], in test [7], in test [8] and in [9] was inactive. Besides, the result in test [10], in [11], in test [12], in [13], in test [14] and in test [15] was inactive.

Values taken from PubChem BioAssay (EPA / NIEHS).
